VDR inh = Inhibitors of the vitamin D receptor (VDR): qHTS. Vitamin D3 receptor (Homo sapiens), P11473. VDR-SRC2-3 peptide fluorescence polarization, 2 h. Potency, µM, for inactives: max response, negative = inhibition, hits mostly inhibitors. 0.93% of 400,000 active. AID 504847, 2011; further: potency means the concentration at half of the fitted maximal effect
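Fluorescence polarization assay of small-molecule disruption of VDR binding to coregulator peptide SRC2-3. Compounds and controls pin-transferred, then read after 2 h incubation at ambient room temperature.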
Sfp inh = qHTS Assay for Inhibitors of Bacillus subtilis Sfp phosphopantetheinyl transferase (PPTase); Biochemical Sfp PPTase activity, qHTS; Potency, µM, inactives show largest response in the series, negative = inhibition, hits mostly inhibitors; 3.5% of 310,000 active; AID 1490, 2009;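 further: the enzyme is Sfp with the accession as filed and its product quenches rhodamine fluorescence; potency means the concentration at half of the fitted maximal effect; 0% = enzyme reaction without inhibitor and -100% = no enzyme wells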
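Sfp 15 nM + cpd, 15 min RT; start w/ rhodamine-CoA 5 uM, BHQ-2-YbbR 12.5 uM (final); 50 mM Hepes pH 7.6, 10 mM MgCl2, 0.01% NP-40, 0.01% BSA; read 525/598 nm at 0 and 30 min.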
PLK1 PBD inh = qHTS for Inhibitors of PLK1-PDB (polo-like kinase 1 - polo-box domain): Primary Screen; Serine/threonine-protein kinase PLK1 (Homo sapiens), P53350; Plk1 PBD binding of FITC phosphopeptide, fluorescence polarization; Potency, µM, for the others: max response, negative = inhibition, most hits filed as inhibitors; 2.8% of 360,000 active; AID 720504, 2013; further: potency means the concentration at half of the fitted maximal effect; series mostly up to about 57 µM; nearly all actives have a fitted effect of over 65% in size
Target sequence (P53350 whole entry, looked up, the tested form may be a part): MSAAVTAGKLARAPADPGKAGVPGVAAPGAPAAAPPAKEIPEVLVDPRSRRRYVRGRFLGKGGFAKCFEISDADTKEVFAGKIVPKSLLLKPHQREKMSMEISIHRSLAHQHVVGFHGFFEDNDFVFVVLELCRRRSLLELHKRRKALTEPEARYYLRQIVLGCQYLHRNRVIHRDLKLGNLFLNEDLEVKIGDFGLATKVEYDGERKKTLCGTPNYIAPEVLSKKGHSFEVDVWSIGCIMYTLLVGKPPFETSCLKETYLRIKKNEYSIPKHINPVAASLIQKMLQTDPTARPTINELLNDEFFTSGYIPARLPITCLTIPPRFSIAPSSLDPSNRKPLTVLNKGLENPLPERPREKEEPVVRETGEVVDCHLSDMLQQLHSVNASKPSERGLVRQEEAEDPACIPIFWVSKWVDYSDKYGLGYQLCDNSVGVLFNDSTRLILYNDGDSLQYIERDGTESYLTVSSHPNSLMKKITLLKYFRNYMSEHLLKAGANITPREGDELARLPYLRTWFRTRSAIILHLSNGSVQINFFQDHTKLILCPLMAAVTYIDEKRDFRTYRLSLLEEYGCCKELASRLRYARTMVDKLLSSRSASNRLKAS
MmCpn inh = Inhibitors of TCP-1 ring complex (TRiC) of Methanococcus maripaludis (MmCpn): qHTS | AID 504842, 2011 | Potency, µM (titrated, usually from 76.9 µM), inactives show at the top dose activity, negative = inhibition, most hits filed as inhibitors | purified Mm-Cpn ATPase, ADP Transcreener TR-FRET | 0.031% of 330,000 active; further: potency means the concentration at half of the fitted maximal effect; nearly all actives have a fitted effect of over 80% in size
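TR-FRET (320 nm excitation; 590 and 665 nm emission) reports ADP made from 10 uM ATP by 25 nM enzyme; compounds were preincubated 10 min, reaction run 30 min, both at 37°C.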
G9a inh = qHTS Assay for Inhibitors of Histone Lysine Methyltransferase G9a. 8.8% of 350,000 active. G9a H3K9 monomethylation, AlphaScreen, 2 h. Potency, µM (series often up to 102 µM), inactives show at the top dose activity, negative = inhibition, most hits filed as inhibitors. Histone-lysine N-methyltransferase EHMT2 (Homo sapiens), Q96KQ7. AID 504332, 2011; further: potency means the concentration at half of the fitted maximal effect; nearly all actives have a fitted effect of over 75% in size
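Methyltransferase reactions run at room temperature for 2 h (20 nM enzyme, 500 nM biotin-H3K9 peptide, 20 uM SAM) after a 15 min compound preincubation; product detected by AlphaScreen beads and anti-H3K9me1 antibody.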
CCT modulator = High-Throughput Screening for Modulators of Cytosolic Chaperonin Activity | activity change, % (concentration not given with the values), hits read low | purified chaperonin ATPase assay, HTRF ADP detection, 30 min | 0.3% of 360,000 active | AID 651819, 2012; in the data active means activity change below about -30%
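ATPase activity: ADP formed was measured by HTRF Transcreener (665/615 nm ratio) after 30 min at 37 deg C with 10 uM ATP. Compounds screened at one 76 uM concentration against 40 or 20 nM TRiC in Tris pH 7.4/KCl/MgCl2/DTT buffer.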
The depositor's hits bear a star; ? = inconclusive; . = no result shown; ! = a repeat was not active; [ ] = dose if it differs, or a comment. Compounds with a hit are over-represented: about 10% of the library has one in this group of screens. Unless noted, the call rests on the fitted dose curve; in most records, active means well fitted curve in the direction sought with a large enough effect; inconclusive means small, poorly fitted or top-dose-only effect, or another doubt; inactive means no such curve, though single readings can be large; an effect the other way counts as inactive or inconclusive. Unless noted, on the % scale 0 is the no-effect control and ±100 the full control effect.

SMILES	VDR inh	Sfp inh	PLK1 PBD inh	MmCpn inh	G9a inh	CCT modulator
O=C1NC(=O)C2(Cc3ccccc3N3CCCC32)C(=O)N1c1ccccc1 (configuration not stated)	-11.3%	?	-14.1%	-1.4%	28.2µM*	-7.0
O=C(O)c1ccc([N+](=O)[O-])c([N+](=O)[O-])c1	-3.2%	.	-18.9%	.	.	-1.1
C[N+]1(C)C2CCC1CC(OC(=O)c1c[nH]c3ccccc13)C2 (configuration not stated)	6.6%	-5.4%	3.8%	-11.6%	10.6µM*	1.1
Oc1ccc(C[C@H]2NCCc3cc(O)c(O)cc32)cc1O	-0.1%	70.8µM*	-9.2%	-1.8%	?	0.1
CC(C)c1ccc(N2C(=O)NC(=O)/C(=C/c3cnc(-c4ccccc4)nc3)C2=O)cc1	35.5µM*	56.2µM*	11.9µM*	3.9%	3.55µM*	0.3
O=C(O)C1C2CCC(O2)C1C(=O)Nc1ccc(Cl)cc1 (configuration not stated)	-8.8%	-13.2%	-3.1%	0.3%	12.7%[59 µM]	2.0
CN1CCN(c2ccc(N)cc2Cl)CC1	?	?	15µM*	-2.0%	39.8µM*	-1.7
O=C(O)c1ccc[nH]c1=S	8.7%	8.91µM*	?	1.5%	3.55µM*	-1.6
CCCOc1ccccc1OCC(=O)N1CCN(CC(=O)N2CCOCC2)CC1	.	.	-16.9%	.	.	-0.1
CC(=O)Oc1ccc(Cl)c2cccnc12	3.5%	22.0%	.	.	-7.8%[2.33 µM]	.
C=CCN1C(=O)NC(=O)/C(=C/c2ccc(OC)c(COc3ccc(NC(C)=O)cc3)c2)C1=O	79.4µM*	44.7µM*	10.6µM*	0.1%	.	-0.3
O=C1NC(=O)C2(Cc3ccccc3N3CCCC32)C(=O)N1 (configuration not stated)	3.7%	-17.2%	-10.2%	1.6%	50.1µM*	-2.7
O=C(Cn1cc(C=C2C(=O)NC(=O)NC2=O)c2ccccc21)NCC1CCCO1 (configuration not stated)	-6.8%	7.9%	?	2.0%	-19.0%	-2.4
Oc1c(Cl)cc(Cl)cc1CN1CCN(Cc2ccccc2)CC1	-2.5%	?	-5.6%	-0.6%	?	-2.1
CCCCc1ccc(C(=O)O)nc1	4.1%	28.2µM*	3.4%	-1.3%	5.97µM*!	-0.8
C[C@@H]1O[C@@H](O[C@H]2CC[C@]3(C=O)C4CC[C@]5(C)[C@@H](C6=CC(=O)OC6)CC[C@]5(O)[C@@H]4CC[C@]3(O)C2)[C@H](O)[C@H](O)[C@H]1O (some centres not stated)	-0.6%	4.2%	.	.	.	.
Cc1ccc(F)cc1NC(=O)c1ccc(Cn2nc(N3CCN(c4ccccc4)CC3)ccc2=O)o1	5.5%	.	.	.	?	.
COc1ccc(CCn2c(O)c(C=NCc3cccnc3)c(=O)[nH]c2=O)cc1OC	-11.9%	24.4%	26.7µM*	0.1%	8.8%[12.7 µM]	-0.7
C=CCN1C(=O)/C(=C/c2cc(C)n(-c3cccnc3)c2C)C(=O)NC1=S	-6.2%	-90.6%	1.5µM*	-1.4%	?	-0.8
Cc1ccc(C2C(S(C)(=O)=O)=C(O)C(=O)N2c2ccccc2)cc1 (configuration not stated) (tested in a mixture with another compound)	-9.0%	7.5%	-7.7%	-4.7%	70.8µM*	-2.0
CN(C)/C=C1/C(=O)NC(=O)N(CCNc2ncc(C(F)(F)F)cc2Cl)C1=O	-3.9%	-12.3%	?	-0.5%	44.7µM*	-2.7
CN1CCN(C(=O)Cc2ccccc2)CC1	-13.2%	12.0%	-19.9%	0.0%	-0.5%	-0.8
CC(C)(c1ccc(OCC2CO2)cc1)c1ccc(OCC2CO2)cc1 (configuration not stated)	?	5.8%	.	.	139.1%[59 µM]	.
COc1ccc(CCn2c(O)c(C=Nc3ccc(F)cc3)c(=O)[nH]c2=O)cc1OC	-5.1%	-12.5%	-12.6%	3.1%	.	-2.8
Cc1ccc(N2C(=O)NC(=O)/C(=C\c3cc(C)n(-c4ccc(C(=O)O)cc4)c3C)C2=O)cc1	-2.6%	-23.4%	?	0.8%	?	2.2
SMILES	VDR inh	Sfp inh	PLK1 PBD inh	MmCpn inh	G9a inh	CCT modulator
CN1C(=O)C(=Cc2cn(CC(=O)N3CCCC3)c3ccccc23)C(=O)N(C)C1=O	-2.2%	7.3%	26.7µM*	-0.9%	28.2µM*	-1.4
Cc1[nH]c2ccccc2c1CCNCc1cccnc1	6.7%	7.0%	-6.1%	-2.7%	?	-0.1
CN1CC[C@@]2(C)c3cc(O)ccc3N(C)[C@@H]12	?	-5.1%	5.32µM*	.	.	-0.3
CN(C)C(=O)Oc1ccc(Cl)c2ccccc12	-0.1%	-6.1%	-7.5%	2.5%	-38.8%[12.7 µM]	1.4
COc1ccc(O)c(CN2CCCC(C(=O)c3ccccc3SC)C2)c1 (configuration not stated)	-22.2%	-5.1%	-7.7%	2.0%	.	-45.1*
O=S1(=O)N(Cc2ccc(F)cc2)CCCN1Cc1ccccc1Cl	7.9%	-10.4%	-5.5%	1.9%	125.6%	-2.2
CCCCCCCCc1ccc(O)cc1	-6.8%	.	-10.0%	-0.6%	-0.9%[0.501 µM]	-0.1
CCCCC/C=C\C/C=C\C/C=C\C/C=C\CCCC(=O)NCCCC(=O)O	28.2µM*	?	.	.	-4.6%[59 µM]	.
O=C(N/N=C/c1c(O)n(Cc2ccc(F)cc2)c(=O)[nH]c1=O)c1ccccc1	-10.1%	24.4%	5.1%	0.6%	0.9%	-3.1
O=C(Oc1ccccc1)N1CCC2(CCCN(C(c3ccccc3)c3ccccc3)C2)CC1	-3.4%	-8.4%	.	.	-12.0%[12.7 µM]	.
Cc1ccc(C=C2C(Cl)=C(Cl)C(Cl)=C2Cl)cc1	?	?	11.9µM*	-5.4%	8.91µM*	-0.1
COc1ccc(OCc2nnc(SCC(=O)NCC3CCCO3)n2N)cc1 (configuration not stated)	?	.	16.8µM*	0.8%	.	0.8
C=CCn1c(O)c(C(CC)=Nc2ccccc2NC(C)=O)c(=O)[nH]c1=O	-11.6%	13.4%	0.2%	1.2%	1.41µM*	3.2
C[N+]1(C)CCC(OC(=O)C(c2ccccc2)c2ccccc2)CC1	-0.1%	9.8%	-11.6%	.	6.7µM*!	0.5
O=C1CC(c2ccc(F)cc2)c2c(c3ccccc3oc2=O)O1 (configuration not stated)	-19.7%	.	.	.	-22.9%[59 µM]	.
Cc1cc(C)c(C(=O)CN2CCOCC2)c(C)c1	28.2µM*	3.0%	-12.1%	-1.7%	3.16µM*	-0.4
COCCNC(=O)c1c(NC(=O)c2ccc(Br)o2)n(Cc2ccccc2)c2nc3ccccc3nc12	?	28.2µM*	-9.5%	-4.7%	?	-24.4
CN1CC[C@@]2(C)c3cc(OC(=O)Nc4ccccc4)ccc3N(C)[C@@H]12	?	14.1%	.	.	15.8µM*	.
